Laboratory results as given in paper PMC7862700, “An all-to-all approach to the identification of sequence-specific readers for epigenetic DNA modifications on cytosine”.

Columns and labels:
Assay in all cases: DAPPL (digital affinity profiling via proximity ligation, sequencing); 10 mM Tris-HCl pH 7.5, 50 mM NaCl, 1 mM DTT, 4% glycerol, room temperature, 30 min; GST-TFs on glutathione beads, 16-mer random dsDNA library, 0.1% formaldehyde crosslink after washing; high values mean tight binding
Conditions in all cases: protein: recombinant; tags: N-terminal GST; dsDNA, one strand shown
ELK1 = target: T1, ELK1 (Homo sapiens, UniProt P19419 1-428)
T1 sequence: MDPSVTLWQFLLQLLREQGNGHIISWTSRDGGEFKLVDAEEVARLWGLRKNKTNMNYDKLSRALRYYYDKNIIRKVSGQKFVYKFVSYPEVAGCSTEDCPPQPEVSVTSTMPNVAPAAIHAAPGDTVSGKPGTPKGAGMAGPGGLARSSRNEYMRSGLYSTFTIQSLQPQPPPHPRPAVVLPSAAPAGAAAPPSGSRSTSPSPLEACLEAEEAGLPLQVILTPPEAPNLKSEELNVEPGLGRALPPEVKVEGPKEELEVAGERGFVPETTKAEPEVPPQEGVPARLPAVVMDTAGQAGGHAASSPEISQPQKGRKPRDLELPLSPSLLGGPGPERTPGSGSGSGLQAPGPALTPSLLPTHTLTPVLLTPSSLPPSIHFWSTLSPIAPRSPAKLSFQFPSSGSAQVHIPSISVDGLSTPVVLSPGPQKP
Summary of the method: (§1)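 A tag-only sample was pooled with DNA-barcoded human transcription factors that had been expressed in yeast as GST fusions and captured on glutathione beads. The pools were incubated for 30 min at room temperature with 200 nmole of a random double-stranded 16-mer DNA library in Tris/NaCl/DTT/glycerol buffer, then washed, crosslinked with 0.1% formaldehyde, proximity-ligated (BsaI/T4 ligase, 1 h, 37 °C), PCR-amplified and sequenced on an Illumina NextSeq500. Binding signal is each hexamer's read frequency for a factor divided by its frequency for the tag-only sample.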

ERG = target: T2, ERG (Homo sapiens, UniProt P11308 1-479)
T2 sequence: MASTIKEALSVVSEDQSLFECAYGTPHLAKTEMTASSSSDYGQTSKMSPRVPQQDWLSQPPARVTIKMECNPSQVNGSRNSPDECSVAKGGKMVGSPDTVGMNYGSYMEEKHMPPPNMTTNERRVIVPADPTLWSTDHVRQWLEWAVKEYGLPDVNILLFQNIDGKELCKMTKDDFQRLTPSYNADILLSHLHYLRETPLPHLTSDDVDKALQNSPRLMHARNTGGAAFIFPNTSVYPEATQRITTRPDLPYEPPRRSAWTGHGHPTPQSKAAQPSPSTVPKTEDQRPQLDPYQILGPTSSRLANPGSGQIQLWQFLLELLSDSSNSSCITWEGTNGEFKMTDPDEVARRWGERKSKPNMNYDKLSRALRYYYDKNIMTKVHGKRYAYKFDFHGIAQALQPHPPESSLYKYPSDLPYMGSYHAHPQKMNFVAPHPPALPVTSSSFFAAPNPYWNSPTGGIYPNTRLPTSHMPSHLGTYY
Summary of the method: as §1

ELF1 = ELF1 (Homo sapiens, UniProt P32519 1-619)
Sequence of ELF1 (P32519 whole entry): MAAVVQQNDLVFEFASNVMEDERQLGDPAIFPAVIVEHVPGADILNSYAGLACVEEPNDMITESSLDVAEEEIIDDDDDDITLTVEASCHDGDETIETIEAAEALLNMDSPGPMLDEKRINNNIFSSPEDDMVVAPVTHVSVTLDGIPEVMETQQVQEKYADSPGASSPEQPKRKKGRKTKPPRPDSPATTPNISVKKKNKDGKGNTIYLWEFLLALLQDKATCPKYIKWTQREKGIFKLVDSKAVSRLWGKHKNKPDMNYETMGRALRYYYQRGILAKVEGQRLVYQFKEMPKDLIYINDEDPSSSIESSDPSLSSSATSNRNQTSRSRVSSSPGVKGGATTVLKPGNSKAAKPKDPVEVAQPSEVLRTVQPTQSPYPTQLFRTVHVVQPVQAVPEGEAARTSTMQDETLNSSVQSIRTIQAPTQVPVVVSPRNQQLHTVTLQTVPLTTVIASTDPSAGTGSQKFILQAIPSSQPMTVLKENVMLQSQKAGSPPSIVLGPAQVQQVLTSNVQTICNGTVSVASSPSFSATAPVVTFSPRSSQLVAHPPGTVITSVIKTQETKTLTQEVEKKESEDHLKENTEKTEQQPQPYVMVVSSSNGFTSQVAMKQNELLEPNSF
Summary of the method: as §1

EHF = target: T3, EHF (Homo sapiens, UniProt Q9NZC4 1-300)
T3 sequence: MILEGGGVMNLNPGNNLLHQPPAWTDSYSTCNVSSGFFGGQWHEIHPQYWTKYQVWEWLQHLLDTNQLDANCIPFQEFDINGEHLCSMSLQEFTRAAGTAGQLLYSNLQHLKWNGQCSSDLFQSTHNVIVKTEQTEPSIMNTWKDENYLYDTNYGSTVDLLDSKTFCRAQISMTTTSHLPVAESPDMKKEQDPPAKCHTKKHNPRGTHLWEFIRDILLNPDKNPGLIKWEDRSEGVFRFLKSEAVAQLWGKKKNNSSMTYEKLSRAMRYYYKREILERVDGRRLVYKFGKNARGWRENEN
Summary of the method: as §1

SPIB = SPIB (Homo sapiens, UniProt Q01892 1-262)
Sequence of SPIB (Q01892 whole entry): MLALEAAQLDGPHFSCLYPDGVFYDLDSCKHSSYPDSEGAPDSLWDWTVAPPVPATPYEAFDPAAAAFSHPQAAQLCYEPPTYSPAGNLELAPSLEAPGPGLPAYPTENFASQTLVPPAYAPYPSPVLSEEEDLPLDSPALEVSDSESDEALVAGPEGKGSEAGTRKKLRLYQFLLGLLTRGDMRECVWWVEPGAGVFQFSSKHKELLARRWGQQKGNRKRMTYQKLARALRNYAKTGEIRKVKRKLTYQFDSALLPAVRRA
Summary of the method: as §1

ETV5 = ETV5 (Homo sapiens, UniProt P41161 1-510)
Sequence of ETV5 (P41161 whole entry): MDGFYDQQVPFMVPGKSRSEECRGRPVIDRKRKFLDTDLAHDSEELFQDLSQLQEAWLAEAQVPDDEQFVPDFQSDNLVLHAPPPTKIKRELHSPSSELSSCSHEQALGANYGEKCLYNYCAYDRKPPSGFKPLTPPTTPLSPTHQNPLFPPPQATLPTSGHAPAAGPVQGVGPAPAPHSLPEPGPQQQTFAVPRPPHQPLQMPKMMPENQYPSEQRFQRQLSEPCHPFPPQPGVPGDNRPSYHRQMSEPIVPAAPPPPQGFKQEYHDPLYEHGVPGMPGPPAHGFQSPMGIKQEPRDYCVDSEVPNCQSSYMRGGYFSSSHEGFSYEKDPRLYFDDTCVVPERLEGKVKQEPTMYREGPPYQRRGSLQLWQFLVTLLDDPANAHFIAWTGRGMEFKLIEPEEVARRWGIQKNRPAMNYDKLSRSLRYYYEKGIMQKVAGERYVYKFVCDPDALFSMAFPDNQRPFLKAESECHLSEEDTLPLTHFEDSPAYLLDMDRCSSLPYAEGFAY
Summary of the method: as §1

ELF4 = ELF4 (Homo sapiens, UniProt Q99607 1-663)
Sequence of ELF4 (Q99607 whole entry): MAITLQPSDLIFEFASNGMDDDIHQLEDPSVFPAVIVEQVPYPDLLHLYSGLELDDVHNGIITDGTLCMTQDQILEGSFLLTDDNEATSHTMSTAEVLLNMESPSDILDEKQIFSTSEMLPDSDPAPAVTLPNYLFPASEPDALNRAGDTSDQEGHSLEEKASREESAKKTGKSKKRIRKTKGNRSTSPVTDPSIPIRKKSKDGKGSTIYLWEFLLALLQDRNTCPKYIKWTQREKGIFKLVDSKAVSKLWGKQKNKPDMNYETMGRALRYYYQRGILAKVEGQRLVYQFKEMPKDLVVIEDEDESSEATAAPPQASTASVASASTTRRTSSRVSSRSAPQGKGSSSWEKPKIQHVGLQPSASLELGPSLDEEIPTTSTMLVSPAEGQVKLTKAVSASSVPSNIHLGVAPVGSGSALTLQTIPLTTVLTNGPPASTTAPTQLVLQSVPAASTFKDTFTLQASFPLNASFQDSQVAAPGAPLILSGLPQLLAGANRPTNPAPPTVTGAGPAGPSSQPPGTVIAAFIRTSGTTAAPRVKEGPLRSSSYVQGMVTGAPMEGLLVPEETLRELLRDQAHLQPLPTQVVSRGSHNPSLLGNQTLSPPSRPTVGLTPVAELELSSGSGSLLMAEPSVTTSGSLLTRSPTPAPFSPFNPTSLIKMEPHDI
Summary of the method: as §1

ELK4 = target: T4, ELK4 (Homo sapiens, UniProt P28324-2 1-405)
T4 sequence: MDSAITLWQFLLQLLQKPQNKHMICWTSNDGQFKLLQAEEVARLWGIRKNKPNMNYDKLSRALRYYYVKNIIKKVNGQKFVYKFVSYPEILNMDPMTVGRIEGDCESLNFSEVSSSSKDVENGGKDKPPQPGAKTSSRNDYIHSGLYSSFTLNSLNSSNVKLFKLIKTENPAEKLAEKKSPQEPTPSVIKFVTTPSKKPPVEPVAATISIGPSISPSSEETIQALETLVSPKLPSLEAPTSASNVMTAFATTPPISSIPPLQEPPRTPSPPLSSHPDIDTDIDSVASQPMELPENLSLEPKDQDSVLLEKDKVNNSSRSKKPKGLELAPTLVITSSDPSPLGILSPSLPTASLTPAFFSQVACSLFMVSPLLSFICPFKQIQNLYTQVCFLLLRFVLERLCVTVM
Summary of the method: as §1

ETV2 = target: T5, ETV2 (Homo sapiens, UniProt O00321 1-342)
T5 sequence: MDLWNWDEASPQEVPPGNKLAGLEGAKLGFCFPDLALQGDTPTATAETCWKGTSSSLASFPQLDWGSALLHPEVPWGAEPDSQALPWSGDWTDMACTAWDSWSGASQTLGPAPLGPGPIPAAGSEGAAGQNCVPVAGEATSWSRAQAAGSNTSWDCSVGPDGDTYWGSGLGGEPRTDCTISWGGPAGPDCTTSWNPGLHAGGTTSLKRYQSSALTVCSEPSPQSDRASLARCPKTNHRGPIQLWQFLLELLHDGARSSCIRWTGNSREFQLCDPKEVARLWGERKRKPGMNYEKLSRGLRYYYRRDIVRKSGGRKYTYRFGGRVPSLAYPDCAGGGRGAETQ
Summary of the method: as §1

ETV1 = ETV1 (Homo sapiens, UniProt P50549 1-477)
Sequence of ETV1 (P50549 whole entry): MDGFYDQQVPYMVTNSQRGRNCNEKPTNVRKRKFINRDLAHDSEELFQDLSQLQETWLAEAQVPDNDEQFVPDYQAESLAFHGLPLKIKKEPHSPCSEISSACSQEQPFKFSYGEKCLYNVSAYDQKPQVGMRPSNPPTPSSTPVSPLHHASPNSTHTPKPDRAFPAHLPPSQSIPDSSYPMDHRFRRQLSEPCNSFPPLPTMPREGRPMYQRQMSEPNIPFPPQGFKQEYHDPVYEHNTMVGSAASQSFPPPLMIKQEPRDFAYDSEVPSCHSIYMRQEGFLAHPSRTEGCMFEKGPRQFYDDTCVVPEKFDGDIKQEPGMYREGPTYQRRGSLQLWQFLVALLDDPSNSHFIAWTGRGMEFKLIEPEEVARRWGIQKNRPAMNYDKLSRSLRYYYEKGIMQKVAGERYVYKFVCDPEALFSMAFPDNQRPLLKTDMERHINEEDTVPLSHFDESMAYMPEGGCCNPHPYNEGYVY
Summary of the method: as §1

ERF = target: T6, ERF (Homo sapiens, UniProt P50548 1-548)
T6 sequence: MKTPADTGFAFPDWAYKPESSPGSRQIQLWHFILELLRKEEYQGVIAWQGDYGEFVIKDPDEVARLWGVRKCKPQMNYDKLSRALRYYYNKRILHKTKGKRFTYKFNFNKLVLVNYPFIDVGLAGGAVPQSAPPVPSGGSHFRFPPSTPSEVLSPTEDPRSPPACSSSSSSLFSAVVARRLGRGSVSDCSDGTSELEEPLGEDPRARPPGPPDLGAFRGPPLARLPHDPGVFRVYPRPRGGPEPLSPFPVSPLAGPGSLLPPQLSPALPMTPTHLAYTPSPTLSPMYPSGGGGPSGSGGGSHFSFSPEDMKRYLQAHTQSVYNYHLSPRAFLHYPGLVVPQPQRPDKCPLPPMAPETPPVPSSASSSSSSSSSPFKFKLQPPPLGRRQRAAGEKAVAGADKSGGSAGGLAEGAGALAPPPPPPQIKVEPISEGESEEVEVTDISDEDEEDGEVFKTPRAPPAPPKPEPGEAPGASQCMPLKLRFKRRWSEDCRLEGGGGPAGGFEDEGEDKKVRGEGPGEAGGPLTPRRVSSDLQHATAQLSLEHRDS
Summary of the method: as §1

ETV3L = target: T7, ETV3L (Homo sapiens, UniProt Q6ZN32 1-361)
T7 sequence: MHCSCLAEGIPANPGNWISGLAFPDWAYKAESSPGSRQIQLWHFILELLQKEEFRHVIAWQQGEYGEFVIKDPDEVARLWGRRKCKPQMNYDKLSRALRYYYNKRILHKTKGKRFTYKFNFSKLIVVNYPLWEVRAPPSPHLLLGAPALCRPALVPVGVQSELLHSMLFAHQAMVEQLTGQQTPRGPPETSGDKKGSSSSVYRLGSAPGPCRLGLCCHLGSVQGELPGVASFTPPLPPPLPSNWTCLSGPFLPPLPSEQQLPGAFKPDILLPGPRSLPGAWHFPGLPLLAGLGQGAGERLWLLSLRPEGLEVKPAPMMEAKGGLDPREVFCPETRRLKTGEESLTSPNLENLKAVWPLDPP
Summary of the method: as §1

ETS2 = target: T8, ETS2 (Homo sapiens, UniProt P15036 1-469)
T8 sequence: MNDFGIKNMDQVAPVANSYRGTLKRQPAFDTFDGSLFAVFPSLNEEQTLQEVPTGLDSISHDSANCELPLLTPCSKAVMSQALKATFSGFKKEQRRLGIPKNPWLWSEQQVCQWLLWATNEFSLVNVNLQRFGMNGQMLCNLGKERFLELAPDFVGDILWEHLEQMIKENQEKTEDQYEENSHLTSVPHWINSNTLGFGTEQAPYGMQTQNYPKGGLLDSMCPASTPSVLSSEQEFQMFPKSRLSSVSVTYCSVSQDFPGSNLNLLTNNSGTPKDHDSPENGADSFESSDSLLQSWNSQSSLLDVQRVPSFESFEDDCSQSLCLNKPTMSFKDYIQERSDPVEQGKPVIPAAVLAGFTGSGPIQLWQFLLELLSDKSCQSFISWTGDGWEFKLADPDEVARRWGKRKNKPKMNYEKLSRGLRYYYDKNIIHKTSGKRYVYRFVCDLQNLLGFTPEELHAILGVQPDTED
Summary of the method: as §1

SPDEF = target: T9, SPDEF (Homo sapiens, UniProt O95238 1-335)
T9 sequence: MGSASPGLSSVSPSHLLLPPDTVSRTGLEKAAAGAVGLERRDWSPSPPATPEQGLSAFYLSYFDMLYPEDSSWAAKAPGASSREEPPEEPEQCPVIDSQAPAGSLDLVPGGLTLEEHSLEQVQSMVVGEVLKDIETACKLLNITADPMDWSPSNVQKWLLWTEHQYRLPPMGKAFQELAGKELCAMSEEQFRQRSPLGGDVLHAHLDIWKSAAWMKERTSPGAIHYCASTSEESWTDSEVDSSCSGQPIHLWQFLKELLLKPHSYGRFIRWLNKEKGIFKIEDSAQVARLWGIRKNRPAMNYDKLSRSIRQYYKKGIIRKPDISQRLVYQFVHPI
Summary of the method: as §1

ETV7 = target: T10, ETV7 (Homo sapiens, UniProt Q9Y603 1-341)
T10 sequence: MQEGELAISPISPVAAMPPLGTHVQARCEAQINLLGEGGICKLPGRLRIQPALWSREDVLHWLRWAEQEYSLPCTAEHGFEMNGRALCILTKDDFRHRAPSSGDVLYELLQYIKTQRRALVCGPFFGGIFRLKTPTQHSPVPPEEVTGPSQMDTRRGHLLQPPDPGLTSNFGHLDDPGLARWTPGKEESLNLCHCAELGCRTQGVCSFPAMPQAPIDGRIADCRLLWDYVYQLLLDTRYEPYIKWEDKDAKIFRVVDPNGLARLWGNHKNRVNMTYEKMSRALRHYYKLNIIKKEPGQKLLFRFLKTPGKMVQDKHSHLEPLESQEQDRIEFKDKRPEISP
Summary of the method: as §1

ETV3 = target: T11, ETV3 (Homo sapiens, UniProt P41162-2 1-143)
T11 sequence: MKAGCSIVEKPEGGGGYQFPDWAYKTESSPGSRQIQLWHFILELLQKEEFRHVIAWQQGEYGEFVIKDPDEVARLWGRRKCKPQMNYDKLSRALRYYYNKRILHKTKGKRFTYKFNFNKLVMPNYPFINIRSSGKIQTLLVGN
Summary of the method: as §1

ETV6 = ETV6 (Homo sapiens, UniProt P41212 1-452)
Sequence of ETV6 (P41212 whole entry): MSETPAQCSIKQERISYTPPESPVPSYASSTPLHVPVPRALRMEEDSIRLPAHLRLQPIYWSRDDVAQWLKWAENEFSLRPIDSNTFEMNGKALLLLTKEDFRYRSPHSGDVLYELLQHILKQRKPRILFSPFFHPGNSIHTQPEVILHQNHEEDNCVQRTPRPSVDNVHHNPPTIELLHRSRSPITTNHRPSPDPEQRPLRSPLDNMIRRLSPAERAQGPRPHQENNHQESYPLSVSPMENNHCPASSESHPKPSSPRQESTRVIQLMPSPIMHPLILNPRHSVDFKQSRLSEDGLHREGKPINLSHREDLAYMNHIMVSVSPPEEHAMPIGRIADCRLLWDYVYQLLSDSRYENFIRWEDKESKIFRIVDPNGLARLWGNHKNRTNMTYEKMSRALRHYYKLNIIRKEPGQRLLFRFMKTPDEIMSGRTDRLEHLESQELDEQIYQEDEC
Summary of the method: as §1

Q: Which results are given for CATGTT?
A: binding signal (ELK1): 1.07 fold enrichment (6-mer frequency, TF over GST control); binding signal (ERG): 1.04 fold enrichment (6-mer frequency, TF over GST control); binding signal (ELF1): 1.06 fold enrichment (6-mer frequency, TF over GST control); binding signal (EHF): 1.03 fold enrichment (6-mer frequency, TF over GST control); binding signal (SPIB): 1.03 fold enrichment (6-mer frequency, TF over GST control); binding signal (ETV5): 1.03 fold enrichment (6-mer frequency, TF over GST control); binding signal (ELF4): 1.05 fold enrichment (6-mer frequency, TF over GST control); binding signal (ELK4): 1.1 fold enrichment (6-mer frequency, TF over GST control); binding signal (ETV2): 1.11 fold enrichment (6-mer frequency, TF over GST control); binding signal (ETV1): 1.15 fold enrichment (6-mer frequency, TF over GST control); binding signal (ERF): 1.05 fold enrichment (6-mer frequency, TF over GST control); binding signal (ETV3L): 1.06 fold enrichment (6-mer frequency, TF over GST control); binding signal (ETS2): 1.01 fold enrichment (6-mer frequency, TF over GST control); binding signal (SPDEF): 1.02 fold enrichment (6-mer frequency, TF over GST control); binding signal (ETV7): 1.1 fold enrichment (6-mer frequency, TF over GST control); binding signal (ETV3): 1.12 fold enrichment (6-mer frequency, TF over GST control); binding signal (ETV6): 1.1 fold enrichment (6-mer frequency, TF over GST control)
